An excerpt weighted towards active compounds, which were near 3.8% of everything screened.
TIM10 inh – TIM10 yeast growth inhibition; S. cerevisiae TIM10 strain growth, BacTiter-Glo luminescence, 24 h; AID 463195; actives 1.4% (n = 330,000); inhibition, % at 10 µM;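 active means inhibition of 40% or more at the single tested concentration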;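 further: wild-type TIM10 isogenic control strain grown at permissive 25 °C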
tim23-1 inh – inhibits growth of tim23-1 mutant yeast; S. cerevisiae tim23-1 growth, BacTiter-Glo luminescence, 24 h; inhibition, % at 20 µM; actives 1.3% (n = 330,000); AID 463212;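 active means growth inhibition of the mutant yeast at or above 50%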;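 further: temperature-sensitive mutant grown at 25 °C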
NLRP3 yeast inh – inhibitors of NALP3 inflammasome in yeast; Yeast reconstituted NLRP3/ASC/caspase-1, beta-gal luminescence, 24 h; actives 0.39% (n = 330,000); inhibition, % at 10 µM;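 active means inhibition of 50% or more; inactive means inhibition below 50%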
tim10-1 inh – inhibits growth of tim10-1 mutant yeast | S. cerevisiae tim10-1 ts strain growth, BacTiter-Glo, 24 h | inhibition, % at 20 µM | actives 2.2% (n = 330,000) | AID 463190;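 active means inhibition of at least 40%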;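 further: mutant grown at 25 °C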
CR mimetic SO – lowers age-related superoxide in aged yeast cells | S. cerevisiae aged cells, superoxide DHE fluorescence; hits give low values | actives 0.18% (n = 330,000) | superoxide response (% of plate mean), % at 10 µM | AID 2690;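 active means superoxide response under a set limit, about three screen SD below normal, cut at about 65% in these data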;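 further: yeast aged for seven days with compound at 30 °C before DHE staining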
tim23-1 conf – confirmation of tim23-1 mutant yeast growth inhibitors | AID 463218 | actives 83% (n = 4,400) | S. cerevisiae tim23-1 growth, BacTiter-Glo luminescence, 24 h | inhibition, % at 20 µM | shares compounds with tim23-1 inh;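 active means inhibition above about 39% in either of two replicate wells at 20 µM, limit read from the data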;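 further: temperature-sensitive tim23-1 mutant grown at 25 °C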
Each line names hits and unclear results; the compound was inactive in the other large screens (follow-up assays come after a bar, where shown).

CCOc1ccc(/C=C/C(=O)c2c(O)c3ccccc3oc2=O)cc1	tim23-1 inh 76.0 | tim23-1 conf inactive
COC(=O)c1c(NS(=O)(=O)Cc2ccccc2)sc2c1CCCC2	tim23-1 inh 58 | tim23-1 conf 52
Nn1c(SCc2c(F)cccc2F)nnc1-c1ccccn1	none
Oc1ccc(/C=N/Nc2cccc(Cl)n2)c(O)c1	tim23-1 inh 56 | tim23-1 conf 44
CCn1cnc2cc(NCc3ccc(Br)cc3)ccc21	tim23-1 inh 53.4 | tim23-1 conf 66.2
Nc1cc([N+](=O)[O-])cc2oc(-c3ccccc3)cc12	tim23-1 inh 54 | tim23-1 conf 45
CCCCn1c(N)c(N(CCOC)C(=O)C2CCN(c3ncnc4sc(C)c(C)c34)CC2)c(=O)[nH]c1=O	tim23-1 inh 53 | tim23-1 conf 47
O=C(OCc1nc2ccccc2s1)c1ccc([N+](=O)[O-])o1	tim23-1 inh 55 | tim23-1 conf 59
Oc1ccc(Br)cc1-c1cc(-c2ccccc2Cl)[nH]n1	none
O=C(N/N=C/c1ccc2c(c1)OCO2)c1ccccn1	none
COc1ccc(C2Nc3cccc4cccc(c34)N2)cc1Br	tim23-1 inh 56 | tim23-1 conf 55
Cc1cccc(Oc2sc(C(=O)c3ccccc3)c(N)c2C#N)c1	tim23-1 inh 55.3 | tim23-1 conf 41.6
Oc1c(C(c2ccccc2Cl)N2CCCC2)ccc2cccnc12 (stereo unspecified)	tim23-1 inh 64.6 | tim23-1 conf 59.4
O=C1c2ccccc2NC(c2ccc(-c3ccc(C(F)(F)F)cc3)o2)N1O (stereo unspecified)	tim23-1 inh 65 | tim23-1 conf 59
CC(C)(C)C(=O)C(Cl)C(=O)Nc1ccccc1 (stereo unspecified)	tim23-1 inh 70 | tim23-1 conf inactive
O=C(NC1CCCCC1)c1cc2cc(Br)ccc2o1	none
O=C(Nc1ccc2oc(-c3ccccc3)nc2c1)c1ccncc1	tim23-1 inh 65 | tim23-1 conf 67
O=C(NCCc1ccccc1)c1c(F)c(F)c(F)c(F)c1F	none
CCN(c1ccc(Cl)cc1)S(=O)(=O)c1nnc(NC(=O)C(C)C)s1	none
O=S(=O)(Nc1ccc(-c2csc(-c3ccccc3)n2)cc1)c1ccccc1	tim23-1 inh 50 | tim23-1 conf inactive
Clc1ccc(-c2cn3cccnc3n2)cc1Cl	tim23-1 inh 54 | tim23-1 conf inactive
Cc1nonc1C(=O)N/N=C/c1ccc([N+](=O)[O-])o1	none
Cc1cc(=O)oc2c1c(C(F)(F)F)nn2-c1ccccc1	tim23-1 inh 50.2 | tim23-1 conf 54.9
Cc1ccc(-c2ccc(/C=C3\C(=O)ON=C3c3ccccc3)o2)c([N+](=O)[O-])c1	tim23-1 inh 70 | tim23-1 conf 67
Nc1[nH]n(-c2ccccc2)c(=O)c1N=Nc1ccc2ncsc2c1	none
C=CCNC(=S)N/N=C(\C)c1ccccn1	tim23-1 inh 60.9 | tim23-1 conf 50.8
COc1ccc2oc(=O)c(-c3nnc(NCc4ccco4)s3)cc2c1	none
Cc1cccc(Cn2cnc3ccccc32)c1	none
COc1ccc(-c2nc(-c3cccc(C)c3)nc(N3CCN(C)CC3)c2C#N)cc1	tim23-1 inh 59.0 | tim23-1 conf 43.5
CCOC(=O)/C=C1\CC(C(=O)OCC)Oc2c(OC)cccc21 (stereo unspecified)	none (no result: NLRP3 yeast inh)
COc1ccc(C2CC(=O)Oc3cc4c(cc32)OCO4)cc1 (stereo unspecified)	tim23-1 inh 61 (no result: NLRP3 yeast inh) | tim23-1 conf 49
CC(NC(=S)NC(=O)c1cccs1)c1ccccc1 (stereo unspecified)	tim23-1 inh 52.4 | tim23-1 conf 45.0
CCCCN(Cc1ccccc1)S(=O)(=O)c1cc(Br)cc2c1N(C(C)=O)C(C)C2 (stereo unspecified)	tim23-1 inh 56 | tim23-1 conf 53
CSC(SC)=C(C#N)C(=O)c1ccccc1	tim23-1 inh 80.2 | tim23-1 conf 84.6
CC(=O)Cn1cnc2scc(-c3ccc(C)c(C)c3)c2c1=O	none
Cc1cc(CNC(=O)COc2ccc(F)cc2Cl)cc(C)c1O	none
COc1ccc(C(=O)n2c(C)c(CCO)c(=O)n2C)cc1	none
Cc1ccc2cccnc2c1N	none
O=[N+]([O-])c1ccc(/C=N/Nc2ncccc2[N+](=O)[O-])s1	none
Cc1cc(NC2CCCC2)n2ncc(-c3ccccc3)c2n1	tim23-1 inh 50.4 | tim23-1 conf inactive
Cc1ccc2c(c1)C(=O)C(=O)N2Cc1ccccc1	tim23-1 inh 73 | tim23-1 conf 62
COc1ccc(C(=O)N/N=C/c2ccc3cccc(O)c3n2)cc1	tim23-1 inh 53 | tim23-1 conf 54
O=C(CCNS(=O)(=O)c1ccc(OC(F)(F)F)cc1)NC1CC1	none
NC(=O)c1c(NC(=O)CSc2nc3c(c(C(F)(F)F)n2)CCc2ccccc2-3)sc2c1CCCC2	none
Cc1ccc(-n2c(C)nnc2SCC(=O)N2CCc3ccccc3C2)cc1	none
CC1CCc2c(sc3nc(C(C)(C)C)nc(N4CCN(C(=O)CCl)CC4)c23)C1 (stereo unspecified)	tim23-1 inh 50 | tim23-1 conf 53
O=C(CNC(=O)c1cnccc1C(F)(F)F)c1cccc(Cl)c1	none
COc1ccc2ccccc2c1/C=N\NC(=O)c1ccc(C)s1	tim23-1 inh 51.0 | tim23-1 conf inactive
Cn1c(=NC(=O)c2ccccc2[N+](=O)[O-])sc2cccc(F)c21	tim23-1 inh 97.0 | tim23-1 conf inactive
CN1C(=O)c2ccc(NC(=O)CCS(=O)(=O)c3ccccc3)cc2C1=O	none
COc1ccc(N=C(C)C2=C(O)COC2=O)cc1	tim23-1 inh 95.8 | tim23-1 conf inactive
O=C1CS(=O)(=O)N(Cc2ccc(F)cc2)c2ccccc21	tim23-1 inh 53 (no result: NLRP3 yeast inh) | tim23-1 conf 47
O=C(c1ccccc1)N1N=C(c2cccs2)CC1c1ccccc1O (stereo unspecified)	tim23-1 inh 56.6 | tim23-1 conf 43.4
CC(C)NC(=O)NC(=O)COc1c(F)c(F)cc(F)c1F	none
NCCOc1ccc(C23CC4CC(CC(C4)C2)C3)cc1	tim23-1 inh 66 | tim23-1 conf 77
Cc1ccc(C2CC(c3cccs3)=NN2C(=O)CCl)cc1 (stereo unspecified)	tim23-1 inh 64.0 | tim23-1 conf inactive
COc1ccc(C2C(C#N)=C(N)N(c3sc4c(c3C#N)CCCC4)C3=C2C(=O)CC(C)(C)C3)cc1 (stereo unspecified)	none
CC(=O)Nc1cccc(NC(=O)CSc2ccc(-c3ccccn3)nn2)c1	none
Cc1ccc(/C=C2\C(=O)ON=C2c2ccccc2)o1	tim23-1 inh 53 | tim23-1 conf 53
